Measurements published in PubChem BioAssay (NCI).
This is part of a sample that, as a whole, favours compounds with a hit. Of some 83,000 tested, about 20% had one in any assay.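 Growth was measured after 48 h exposure to one concentration of compound in 96-well plates. Values under 10 count as active.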 A number with no mark means an inactive call. Active and inactive are the calls of the source.

How the values were obtained:
Experiment in all cases: NCI-60 one-dose screen, 48 h (100 = growth as untreated, 0 = no growth, -100 = all killed)
Conditions in all cases: 10 µM unless noted
DU-145 prostate = test system: DU-145 prostate
K-562 leukemia = test system: K-562 leukemia
MALME-3M melanoma = test system: MALME-3M melanoma
MDA-MB-231 breast = test system: MDA-MB-231 breast
RXF 393 renal = test system: RXF 393 renal
SF-268 CNS = test system: SF-268 CNS
SF-295 CNS = test system: SF-295 CNS
SF-539 CNS = test system: SF-539 CNS
UACC-257 melanoma = test system: UACC-257 melanoma
M14 melanoma = test system: M14 melanoma

Compound	growth (DU-145 prostate)	growth (K-562 leukemia)	growth (MALME-3M melanoma)	growth (MDA-MB-231 breast)	growth (RXF 393 renal)	growth (SF-268 CNS)	growth (SF-295 CNS)	growth (SF-539 CNS)	growth (UACC-257 melanoma)	growth (M14 melanoma)
O=C(OCc1ccc2c(Br)cc(Br)c(O)c2n1)c1cc2ccccc2[nH]1	-91.6% (active)	1.14% (active)	-85.5% (active)	-81.9% (active)	-91.4% (active)	-51.5% (active)	68.5%	-96.3% (active)	-64.6% (active)	-64.7% (active)
Cc1ccc(NC(=O)c2nc(S(C)=O)oc2-c2ccc(F)cc2)cc1Nc1nccc(-c2cccnc2)n1 (stereo not given)	79.4%	-16.7% (active)	34.7%	39%	7.47% (active)	54.4%	86.4%	69.4%	87.3%	55.2%
CN1CCN(Cc2ccc(NC(=O)c3cnc(F)c(C#Cc4cnc(N)c5ncccc45)c3)cc2C(F)(F)F)CC1	30.5%	1.55% (active)	-43.1% (active)	-25.7% (active)	-0.985% (active)	28.6%	48.2%	9.63% (active)	13.5%	-56.4% (active)
ClCc1cccc(CSc2ncnc3c2ncn3Cc2cccc(CCl)c2)c1	50.4%	14.2%	41.7%	12%	-20.2% (active)	17%	92%	58.2%	42.5%	-71.8% (active)
COc1ccc(C2=Nn3c(nnc3-c3ccc(Cl)cc3N)SC2)cc1	117%	102%	104%	85.7%	104%	106%	94.3%	102%	95%	107%
COc1cccc2nc(Nc3cccc(NC(=O)c4ccc(N5CCN(C)CC5)c(C(F)(F)F)c4)c3)ccc12	29.4%	-49.1% (active)	-10.5% (active)	29.5%	-2.23% (active)	35.5%	-0.464% (active)	-27.9% (active)	-21.9% (active)	10.1%
CN1CCN(Cc2ccc(NC(=O)c3ccc(C#N)c(C#Cc4cnc(N)c5ncccc45)c3)cc2C(F)(F)F)CC1	28.8%	-5.03% (active)	-52% (active)	-2.17% (active)	41.9%	94.1%	103%	54.5%	-20.1% (active)	3.5% (active)
Clc1ccc(Nc2ncnc3c2sc2ncccc23)cc1	20.2%	46.6%	65.6%	63.9%	32.9%	23%	19.1%	6.42% (active)	41.6%	-21.5% (active)
O=C(N=Nc1c(Cl)c(O)c2ccccc2c1O)C(=O)Nc1cccc(C(F)(F)F)c1	-38.7% (active)	57.6%	10.7%	56.6%	81.5%	68.2%	41.1%	102%	100%	32.8%
COc1c(C(=O)/C=C/c2ccc(C)o2)c(O)cc2occc12	87.1%	22.5%	76.7%	89%	62%	80.1%	82.4%	80.6%	86.1%	55.5%
Fc1ccc2c(CN3CCO[C@H](COc4cccc(Cl)c4)C3)c[nH]c2c1	42.6%	32.1%	81.9%	66.8%	82.9%	81.1%	41.1%	56.7%	53.6%	54.4%
CCOc1ccc([C@@H]2[C@@H](Oc3ccccc3)C(=O)N2c2cc(OC)c(OC)c(OC)c2)cc1	12.5%	6.3% (active)	71.8%	10.1%	14.1%	33.9%	13.1%	-12.9% (active)	73.7%	4.74% (active)
COc1ccc(-c2oc(=O)ccc2-c2cc(OC)c(OC)c(OC)c2)cc1F	109%	26.7%	68.9%	77.3%	90.9%	95.3%	62.4%	80.4%	66.4%	60.8%
c1ccc(-c2[nH]c3ccccc3c2-c2ccccc2)cc1	99.7%	83.4%	93.9%	84.7%	149%	106%	87.9%	84.6%	101%	89.5%
